Results filed as inconclusive are left out. Values without a mark were called inactive. Calls of active or inactive are those of the source. Calls come from the whole dose curve; as a rule, active = well fitted inhibition curve with a large enough effect; inconclusive = small, poorly fitted or top-dose-only effect; inactive = flat fitted curve, though single readings scatter.
% is set by controls: 0 for no effect and ±100 for the full control effect.

A short description of this test: P-glycoprotein substrates identified in KB-8-5-11 adenocarcinoma cell line, qHTS therapeutic library screen (AID 1346987). Note: nearly all actives have a fitted effect of over 65% in size. The note with it: KB-8-5-11 (P-gp overexpressing) viability, CellTiter-Glo, 72 h; series mostly up to 44.5 µM; activity change, negative = cytotoxicity: at the top concentration. An outline of the steps: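 Luminescence from CellTiter-Glo, read 5 min after addition, quantified survival of KB-8-5-11 (P-gp-overexpressing) cells exposed to compounds for 72 h. AC50 was derived from concentration-response curves.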
In general terms: Quantitative high-throughput screening tests each substance at several concentrations.
As to `COC1=CC(=O)O[C@@H](CCc2ccccc2)[C@@H]1O`, the “activity change, negative = cytotoxicity” value is 4.29%.

For `CC(=O)N1c2ccccc2C2(O)CC3C(=O)NC(CC(C)C)C(=O)N3C12` (stereo not drawn), the compound was called inactive.

In the case of `O=C(O[C@H]1[C@@H]2C=CO[C@@H](O[C@@H]3O[C@H](CO)[C@@H](O)[C@H](O)[C@H]3O)[C@@H]2[C@@]2(CO)O[C@@H]12)c1ccc(O)c(O)c1`, the “outcome” value was “inactive [at 17.3 µM]”.

On to `CC(C)(C)NCc1cc(Nc2ccnc3cc(Cl)ccc23)c2c(c1O)CCCC2`, for which the activity change, negative = cytotoxicity was 0.372% [at 0.354 µM].

In the case of `CC1(C)CCC(C)(C)c2cc([C@@H](O)C(=O)Nc3ccc(C(=O)O)cc3F)ccc21`, the compound was classed as inactive.

In the case of `C=C1CC[C@@H]2[C@](C)(CC[C@H](O)[C@@]2(C)CCC=C(C)C)[C@@H]1Cc1c[nH]c2ccccc12`, the “activity change, negative = cytotoxicity” value is -21% [at 17.3 µM].

As for `CC1CCC2(C(=O)OC3OC(CO)C(O)C(O)C3O)CCC3(C)C(=CCC4C5(C)CC(O)C(O)C(C)(C(=O)O)C5CCC43C)C2C1(C)O` (stereo not drawn), the “activity change, negative = cytotoxicity” value is 0.228% [at 17.3 µM].

Regarding `Cc1cc(O)cc(Oc2cc(C)c(C(=O)O)c(O)c2)c1`, the “activity change, negative = cytotoxicity” value is 0.464%.

As to `C=C1CCC(OC(C)=O)C2(C)CC3(O)OC(=O)C(C)=C3CC12` (stereo not drawn), the result was inactive.

In the case of `C[C@]12CCC(=O)C=C1[C@@H](O)C[C@@H]1[C@@H]2[C@@H](O)C[C@@]2(C)[C@H]1CC[C@]2(O)C(=O)CO`, the call was inactive.

For the compound `O=C(O)CCc1cc2ccoc2cc1O[C@@H]1O[C@H](CO[C@@H]2OC[C@](O)(CO)[C@H]2O)[C@@H](O)[C@H](O)[C@H]1O`, the “activity change, negative = cytotoxicity” value is 2.92% [at 17.3 µM].

Take `CC1(C)CC(=O)N(CCCCN2CCN(c3ncccn3)CC2)C(=O)C1`: the “activity change, negative = cytotoxicity” value is -6.57%.

Take `CC(C)(O)C1=CCC23COC(C2)C(O)(C(=O)O)CCC13` (stereo not drawn): the compound was classed as inactive.

Regarding `CC(O)(CC(=O)O)CC(=O)O[C@@H]1[C@@H](O)[C@H](OCCc2ccccc2)O[C@H](CO)[C@H]1O` (stereo partly drawn), the “activity change, negative = cytotoxicity” value is 0.385% [at 17.3 µM].

Take `O=C(OCC12OC1C=CC(OC(=O)c1ccccc1)C2O)c1ccccc1` (stereo not drawn): the “activity change, negative = cytotoxicity” value is 5.62%.

Take `COc1cc(CC(COC2OC(CO)C(O)C(O)C2O)c2cc(/C=C/CO)cc(OC)c2O)ccc1O` (stereo not drawn): the “activity change, negative = cytotoxicity” value was 9.07% [at 17.3 µM].

Regarding `C=C1CCC2C(C)(CO[C@@H]3O[C@H](CO)[C@@H](O)[C@H](O)[C@H]3O)C(O)CCC2(C)C1C(=O)CC1=CCOC1=O` (stereo partly drawn), the “activity change, negative = cytotoxicity” value is 8.63% [at 17.3 µM].

With `C=C1[C@@H]2[C@H]3OC(=O)C(=C)[C@@H]3CC[C@@](C)(O)[C@@H]2C[C@@H]1O[C@@H]1O[C@H](CO)[C@@H](O)[C@H](O)[C@H]1O`, the “outcome” value was “inactive [at 17.3 µM]”.

For the compound `O=C(c1ccccn1)c1cnn2c(-c3ccncc3)ccnc12`, the compound was called inactive.

Regarding `O=C(O)C[C@@H](NC(=O)c1cc(-c2ccc(-c3ccncc3)cc2)cs1)c1ccccc1`, the “activity change, negative = cytotoxicity” value is 0.138%.

Regarding `COC(=O)C1=CO[C@@H](O[C@@H]2O[C@H](CO)[C@@H](O)[C@H](O)[C@H]2O)[C@@H]2[C@@H](C(=O)OC)[C@@H](O)C(O)[C@H]12` (stereo partly drawn), the “activity change, negative = cytotoxicity” value was 1.87% [at 17.3 µM].

As to `C/C(=C/CO)CC[C@@H]1[C@@]2(C)CCC[C@](C)(C(=O)O)C2CC[C@@]1(C)O` (stereo partly drawn), the “activity change, negative = cytotoxicity” value was 9.82%.

In the case of `C=CC1(C)CC2=CCC3C(C)(C(=O)O)CCCC3(C)C2CC1OC(C)=O` (stereo not drawn), the call was inactive.

On to `CC1NC(=O)C(Cc2c[nH]c3ccccc23)NC1=O` (stereo not drawn), for which the compound was called inactive.

Consider `CCOC(=O)[C@H](CCc1ccccc1)N[C@@H](C)C(=O)N1C2CCCCC2C[C@H]1C(=O)O` (stereo partly drawn), for which the compound was classed as inactive.

In the case of `COc1cc([C@H]2OC[C@@H]3[C@@H](c4ccc(O[C@@H]5O[C@H](CO)[C@@H](O)[C@H](O)[C@H]5O)c(OC)c4)OC[C@]23O)ccc1O`, the “outcome” value is “inactive [at 17.3 µM]”.

For `COC(=O)CC1(O)C(=O)Nc2ccccc21` (stereo not drawn), the compound was called inactive.

Regarding `C[C@@H]1C(=O)O[C@H]2CC34[C@H]5C[C@@H](C(C)(C)C)C36[C@@H](OC(=O)[C@@H]6O)O[C@@]4(C(=O)O5)[C@]21O` (stereo partly drawn), the “outcome” value is “inactive [at 17.3 µM]”.

Consider `COc1ccc(C2=CC(=O)OC2Cc2ccc(O)cc2)c(O)c1` (stereo not drawn), for which the “activity change, negative = cytotoxicity” value is 0.278%.

Consider `COc1ccc(/C=C/C(=O)O[C@@H]2[C@@H](OC(C)=O)[C@@H](OC(C)=O)[C@H](O[C@H]3[C@@H]4C=CO[C@@H](O[C@@H]5O[C@H](CO)[C@@H](O)[C@H](O)[C@H]5O)[C@@H]4[C@@]4(CO)O[C@@H]34)O[C@H]2C)cc1O`, for which the “outcome” value is “inactive [at 17.3 µM]”.

In the case of `C=C(C)C1CC2(CO)C(=CC1=O)CCC(O)C2C` (stereo not drawn), the “activity change, negative = cytotoxicity” value is 7.08%.

In the case of `C=C1C2(CCC(=O)OC2(C)C)CC(OC(=O)/C(C)=C/C)C2(C)C13OC14C(=O)OC(C)(C(=O)C12C(=O)OC4C)C3OC(C)=O` (stereo not drawn), the “outcome” value was “inactive [at 17.3 µM]”.

Consider `C=C1CC[C@H]2[C@@H](/C=C(\C)C(=O)[C@@]3(OC(C)=O)C[C@H](C)[C@H](OC(C)=O)[C@@H]3[C@H]1OC(C)=O)C2(C)C`, for which the “activity change, negative = cytotoxicity” value is -1.45% [at 17.3 µM].

Source of the values: PubChem BioAssay (NCATS).
